For one compound, activity (protection/inhibition) results are on record in PubChem BioAssay AID651871 (Sanford-Burnham Center for Chemical Genomics, 2012).

This experiment relates to H9c2. The experiment in a line: protection of cardiomyocytes from stress damage, SAR follow-up, cell-based, panel, H9c2 and HL-1, ATP luminescence, set 2 (AID 651871).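 Also: cells exposed to stressor for 2 h before ATP readout; reference of the scale not given here.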 The conditions noted are these: H9c2/HL-1 cardiomyocytes, 2-deoxyglucose stress, with 2-deoxyglucose, run 4, at 39.5 µM (top of the series).

In turn, `COc1ccc2c(c1OC)C(=O)N1c3ccccc3C(=O)N(Cc3cccc(Cl)c3Cl)C21` (stereo unspecified) came in with an activity (protection/inhibition) of 71%.
